# From PubChem BioAssay (EPA / NIEHS)
# Activity calls are given as the source filed them. How the source made its calls: active means hit-call score of the fitted dose curve at least 0.9, where 1 is the maximum; inactive means score below 0.9.
# Read-out: growth arrest and DNA damage 45 (GADD45A), GADD45A (gene 1647)
# Assay: LTEA_HepaRG_GADD45A: Life Technologies and Expression Analysis (LTEA) Assay for growth arrest and DNA damage 45 (GADD45A) using HepaRG (AID 2283458)
# Conditions: mRNA level, 48 h; actives raise or lower the signal
# Experimental: LTEA_HepaRG is a cell based, multiplexed-readout assay that uses HepaRG, a human liver cell line, with measurements taken at 48 hours after chemical dosing on a 96-well plate.LTEA_HepaRG_GADD45A is one of 102 assay component(s) measured in the LTEA HepaRG cell culture assay. It is a marker of Oxidative Stress.Data from the assay component LTEA_HepaRG_GADD45A was analyzed into 1 endpoint. This assay endpoint, LTEA_HepaRG_GADD45A, was analyzed with bidirectional fitting relative to DMSO as the negative control and baseline of activity. Using a type of inducible reporter, measures of mRNA induction for gain or loss-of-signal activity can be used to understand regulation of transcription factor activity. To generalize the intended target to other relatable targets, this assay endpoint is annotated to the cell cycle intended target family, where the subfamily is Oxidative Stress.
# A total of 1060 chemcials from the ToxCast library were tested in eight-point concentration-response experiments. Cell culture and cytotoxicity assays were conducted at Thermo Fisher Scientific's Custom Services facility (Madison, WI). A single lot of human HepaRG cells (Thermo Fisher Scientific, Frederick, MD) was used for the cell culture experiments. 96-well format collagen type I coated plates of human HepaRG cells were prepared using established methods. Briefly, cryopreserved HepaRG cells were thawed, plated at a density of approximately 100,000 cells/well in HepaRG Thaw, Plate, and General Purpose media (HPRG770, Thermo Fisher Scientific), and incubated for 48 hours. 0.5% DMSO was selected as vehicle control to balance the requisite need of DMSO in HepaRG cultures to maintain differentiation (for example, baseline metabolism, proportions of hepatocytes vs. cholangiocytes), while enabling further hepatic receptor pathway activation (for example, PXR and CAR) in response to chemical exposure. 48 hours after plating, the culture medium was replaced with HepaRG Serum-Free Incudtion Media. Cells were exposed to each test chemical in duplicate and maintained in CO2 incubators for another 48 hours. Chemical plates were thawed to room temperature and 200x concentrations of treatment groups were prepared. 8-point conentration-reponse curves were made with the highest exposure at 100 uM, followed by half-log dilutions, all in 0.5% DMSO. Each test plate contained variouse controls, induction positive controls (1mM phenobarbital), cytotoxicity positive controls ([…] aflatoxin B1), vehicle controls (0.5% DMSO), and total lysis controls (0.5% DMSO). Cell morphology images were taken using an Essen IncuCyte FLR automated microscope, with six 96-well plates imaged in about 24 minutes. Images were captured and exported and JPEG files. Spent culture media was transfered to black-well plates for the LDH assay, and remaining media was sorted at -80 C for later use. Cells were treated with RLT buffer and frozen until shipped for gene expression analysis. Total RNA was isolated from the cell suspension in 75 uL of Buffer RLT (Qiagen, Germantown, MD 20874) by Quintiles/Expression Analysis (Durham, NC) using a custom isolation procedure. Total RNA from each plate well was transferred to a preamplification plate. Fluidigm's 96.96 Dynamic ArrayTM (Fluidigm, Amsterdam, the Netherlands) technology was used for gene expression analyses by quantitative reverse transcription polymerase chain reaction (qRT-PCR, performed by Quintiles/Expression Analysis, Durham, NC)89. Standard TaqManTM Assays (Applied Biosystems/ThermoFisher Scientific, Foster City, CA) were used to assess the expression of 93 genes selected based on their selectivity and sensitivity to important hepatic receptors known to be modulated by environmental chemicals; importance in human hepatocyte functionality; and hepatotoxicity. […]
Compound,outcome,AC50
O=C(O)CC(O)(CC(=O)O)C(=O)O,inactive,
COc1ccc(C(=O)Nc2nc3ccccc3c(NCc3ccccc3)c2C#N)cc1,inactive,
c1ccc2occc2c1,inactive,
CC(C)c1cccc(C(C)C)c1,inactive,
O=C(NS(=O)(=O)/C=C/c1cccs1)c1ccc(F)cc1Br,inactive,
CCCCCCCCCCCCCCCCO,inactive,
CCCCCCCCCC[N+](C)(C)[O-],inactive,
CCc1nc(N)nc(N)c1-c1ccc(Cl)cc1,,27.2 µM (active)
CC(C)NCC(O)c1ccc(O)c(O)c1 (stereo not given),inactive,
Nc1nc(=S)c2[nH]cnc2[nH]1,inactive,
NC(=Nc1ccccc1)Nc1ccccc1,inactive,
CCCCCCC(C=O)=Cc1ccccc1,inactive,
O=C1NC(=O)C(c2ccccc2)(c2ccccc2)N1,inactive,
CCCC[C@H]1CN(CC2CCOCC2)C(=O)OC12CCN(C1(C)CCN(C(=O)c3c(C)ncnc3C)CC1)CC2,inactive,
CC(=O)S[C@H](C(=O)N[C@H]1Cc2ccccc2[C@H]2CCC[C@@H](C(=O)O)N2C1=O)C(C)C,inactive,
CCCCC(CC)CO (stereo not given),inactive,
C=CCCCCCCCCCCCC,inactive,
CCCCCCCCCCCCCCOS(=O)(=O)O,inactive,
O=C(N[C@@H](c1ccccc1)[C@@H]1CCCCN1)c1cccc(C(F)(F)F)c1Cl,inactive,
C/C=C/c1ccc(OC)cc1,inactive,

Compound,outcome,AC50
O=C(O)CN(CC(=O)O)CC(=O)O,inactive,
O=C(O)c1cccnc1,inactive,
CCCCC(CC)COP(=O)(OCC(CC)CCCC)OCC(CC)CCCC (stereo not given),inactive,
CC(C)(O)c1ccc(CNC(=O)c2cccnc2Oc2ccc(F)cc2)cc1,inactive,
OCC(CO)n1cnc(-c2ccc(F)cc2)c1-c1ccnc(Oc2ccccc2)n1,inactive,
CC(C)COC(=O)CCCCC(=O)OCC(C)C,inactive,
Cc1occc(=O)c1O,inactive,
O=Cc1ccccc1C=O,inactive,
CO[C@@H]1COCC[C@@H]1N[C@@H]1CC[C@@](C(=O)N2CCc3ncc(C(F)(F)F)cc3C2)(C(C)C)C1,inactive,
CCc1cc(C2=C(C(=O)O)N(c3ccccc3C(F)(F)F)S(=O)(=O)c3ccccc32)cc2c1OCO2,inactive,
CCN(CC)CCOc1ccc(C(=C(Cl)c2ccccc2)c2ccccc2)cc1,inactive,
CCC(C)N(C)C(=O)c1cc2ccccc2c(-c2ccccc2Cl)n1 (stereo not given),inactive,
Cc1cn([C@H]2C=C[C@@H](CO)O2)c(=O)[nH]c1=O,inactive,
CC(=O)OC1CC(C)OC(C)O1 (stereo not given),inactive,
CCCC(=O)O,,0.0993 µM (active)
NC1CCCCC1,inactive,
CC(COCC(C)OC(=O)c1ccccc1)OC(=O)c1ccccc1 (stereo not given),inactive,
CC(C)c1cccc(C(C)C)c1NC(=O)NS(=O)(=O)c1cc(C(C)(C)O)co1,inactive,
CC(=O)OCC(COC(C)=O)OC(C)=O,inactive,
CN(C)CCCN1c2ccccc2Sc2ccc(Cl)cc21,inactive,
